A selection: hits, their analogues and other compounds. The true share with any hit is near 1.7%.
VCAM1 TNFa inh – reduces TNF alpha induced VCAM1 expression in HUVEC. AID 802. HUVEC TNFa-induced VCAM-1 immunofluorescence, high-content imaging. inhibition, % at 2 µM. 0.48% of 95,000 active;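 active means inhibition above the batch mean plus 3 SD, with images confirmed as a hit by eye, cut at about 37% in these data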;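 further: 0% = TNF-stimulated DMSO wells and 100% = unstimulated control wells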
E-sel TNF inh – TNF alpha driven E-selectin expression inhibition. 0.71% of 120,000 active. HUVEC TNFa-induced E-selectin immunofluorescence, high content. inhibition, % at 2 µM. AID 1246;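 active means inhibition above the batch mean plus 3 SD, and confirmed as a hit on visual image review, cut at about 43% in these data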;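 further: 0% = TNF-stimulated DMSO wells and 100% = unstimulated control wells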
NFkB transloc pot – enhances IL-1B driven NFkB nuclear translocation | HUVEC IL-1B NFkB p65 nuclear translocation imaging | activation, % at 2 µM | 0.3% of 94,000 active;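 active means activation above 40%, about the mean plus 3 SD, also judged a hit on visual image review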;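 further: percent activation is computed from the nuclear over cytoplasmic p65 intensity ratio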
NFkB transloc inh – blocks IL-1B driven NFkB nuclear translocation in HUVEC cells; 0.43% of 94,000 active; HUVEC IL-1B NFkB p65 nuclear translocation imaging; inhibition, % at 2 µM;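 active means inhibition above about 30% together with a positive call from visual inspection of the well image, limit read from the data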;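 further: nuclear over cytoplasmic p65 intensity ratio measured by imaging; 0% = IL-1B stimulated DMSO wells and 100% = unstimulated DMSO wells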
IL1B cytotox – HUVEC cytotoxicity counter-screen, IL-1B stimulated; cell count reduction, % at 2 µM; 0.41% of 94,000 active; HUVEC cell count loss, Hoechst imaging;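 active means cell count reduction more than 3 SD above the screen-wide mean, cut at about 70% in these data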;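 further: normalized per plate to untreated control cells as the no-loss baseline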
HUVEC tox TNFa – HUVEC cytotoxicity counter-screen, TNF alpha stimulated. HUVEC TNFalpha-stimulated, Hoechst cell count, imaging. cell count reduction, % at 2 µM. 0.17% of 93,000 active. AID 848;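 active means cell count reduction exceeding the screen mean by over 5 SD, scaled to untreated wells per plate, cut at about 78% in these data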;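 further: cells counted after 24 h of TNF alpha exposure following the 1 h pretreatment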
Active calls of the source: *.

Screening Cc1nc(-c2ccccc2)sc1C(=O)CSc1ccccc1 returned VCAM1 TNFa inh 1.9, E-sel TNF inh -17.1, NFkB transloc pot -3.6, NFkB transloc inh 3.6, IL1B cytotox -16.4 and HUVEC tox TNFa -14.8.
`Cc1cc(C)n(C(=O)CCC(=O)NCc2ccccc2)n1` gave VCAM1 TNFa inh -2.0, E-sel TNF inh 17.7, NFkB transloc pot 15.2, NFkB transloc inh -15.2, IL1B cytotox -31.2 and HUVEC tox TNFa 1.9.
CC[n+]1c(/C=C2/C=C(C)CC(C)(C)C2)sc2ccc(OC)cc21 was read as VCAM1 TNFa inh 3.4, E-sel TNF inh 67.4*, NFkB transloc pot 2.0, NFkB transloc inh -2.0, IL1B cytotox 15.6 and HUVEC tox TNFa -23.2.
For O=C(NNS(=O)(=O)c1ccc(Br)cc1)c1ccncc1 the results were VCAM1 TNFa inh -20.5, E-sel TNF inh -17.8, NFkB transloc pot -34.9, NFkB transloc inh 34.9*, IL1B cytotox 6.6 and HUVEC tox TNFa -5.2.
Screening N#CCSc1ccc(-c2nc3ccccc3[nH]2)cn1 returned E-sel TNF inh -6.2.
Cc1ccc(NC(=O)CSc2nc3ccccc3c3nc(CCc4c(C)n[nH]c4C)nn23)cc1F was read as VCAM1 TNFa inh -13.4, E-sel TNF inh 82.3*, NFkB transloc pot 19.9, NFkB transloc inh -19.9, IL1B cytotox -31.9 and HUVEC tox TNFa -5.9.
CCN(CC)S(=O)(=O)c1ccc(-c2nnc(SCC(=O)Nc3ccc(OC)cc3)o2)cc1 was read as VCAM1 TNFa inh 39.6, E-sel TNF inh 64.4*, NFkB transloc pot 7.1, NFkB transloc inh -7.1, IL1B cytotox 1.7 and HUVEC tox TNFa 9.1.
`Cc1ccccc1C(=O)c1cccn1CC(=O)NCc1ccco1` gave VCAM1 TNFa inh -1.3, E-sel TNF inh 61.8*, NFkB transloc pot 1.8, NFkB transloc inh -1.8, IL1B cytotox -6.7 and HUVEC tox TNFa -15.0.
`CCCCC(=O)N/N=C/c1ccc(N2CCOCC2)c([N+](=O)[O-])c1` gave E-sel TNF inh -5.5.
COc1ccc(-n2nc3c(c2NC(=O)C2CCCC2)CS(=O)C3)cc1 (stereo not drawn) was read as VCAM1 TNFa inh 6.4, NFkB transloc pot 3.9, NFkB transloc inh -3.9, IL1B cytotox 1.8 and HUVEC tox TNFa -10.0.
Screening CCCNc1cc(=O)n(C)c(=O)n1C returned VCAM1 TNFa inh -1.7, E-sel TNF inh -28.4, NFkB transloc pot -5.7, NFkB transloc inh 5.7, IL1B cytotox -8.2 and HUVEC tox TNFa -21.5.
`COC(=O)c1cn(C(=O)c2cccs2)c2ccccc12` gave VCAM1 TNFa inh 12.5, E-sel TNF inh 22.2, NFkB transloc pot -10.3, NFkB transloc inh 10.4, IL1B cytotox 94.8* and HUVEC tox TNFa -23.3.
`CC(=O)NC1C(Oc2ccccc2C)OC2COC(c3ccco3)OC2C1O` (stereo not drawn) gave E-sel TNF inh 28.1.
Screening O=C(COc1ccccc1)Nc1ccccc1N1CCN(c2ccc(F)cc2)CC1 returned VCAM1 TNFa inh -3.0, E-sel TNF inh 5.8, NFkB transloc pot 3.5, NFkB transloc inh -3.5, IL1B cytotox 26.8 and HUVEC tox TNFa -28.1.
`Cc1cc(C)n2c(SCc3ccccc3Cl)nnc2n1` gave VCAM1 TNFa inh 18.2, E-sel TNF inh 13.4, NFkB transloc pot -30.9, NFkB transloc inh 30.9*, IL1B cytotox 27.0 and HUVEC tox TNFa -14.8.
Oc1ccc(Nc2nc3ccccc3nc2Nc2ccc(O)cc2)cc1 was read as VCAM1 TNFa inh 93.5*, E-sel TNF inh 46.3, NFkB transloc pot -23.3, NFkB transloc inh 23.3 and IL1B cytotox 1.5.
For O=C(O)c1cccc(S(=O)(=O)NCC2CCCO2)c1 (stereo not drawn) the results were VCAM1 TNFa inh -1.4, E-sel TNF inh -15.7, NFkB transloc pot -93.2, NFkB transloc inh 93.2*, IL1B cytotox 90.4* and HUVEC tox TNFa -26.2.
For c1ccc2c(c1)oc1c(N3CCOCC3)ncnc12 the results were VCAM1 TNFa inh 11.2, E-sel TNF inh -23.8, NFkB transloc pot 21.2, NFkB transloc inh -21.2, IL1B cytotox -22.7 and HUVEC tox TNFa 5.0.
COC(=O)CCS(=O)(=O)c1nc(-c2ccccc2)cc(C(F)(F)F)n1 was read as VCAM1 TNFa inh 33.4, E-sel TNF inh 30.4, NFkB transloc pot -36.9, NFkB transloc inh 36.9*, IL1B cytotox -3.7 and HUVEC tox TNFa -1.4.
`CCc1nnc(NC(=O)CSc2nnc(Cc3cc(=O)[nH]c(=O)[nH]3)n2-c2cccc(OC)c2)s1` gave E-sel TNF inh 21.7.
Cc1ccc(S(=O)(=O)c2ccc(Cl)cc2)cc1S(=O)(=O)NC(C)C(=O)O (stereo not drawn) was read as E-sel TNF inh -17.5.
`CCCOC(=O)C1=C(C)NC2=C(C(=O)CC(C)(C)C2)C1c1ccc(N(C)C)cc1` (stereo not drawn) gave VCAM1 TNFa inh -4.9, E-sel TNF inh -0.2, NFkB transloc pot -2.2, NFkB transloc inh 2.2, IL1B cytotox -11.4 and HUVEC tox TNFa -6.5.
For CCOC(=O)CS(=O)(=O)c1nc(-c2ccc(F)cc2)cc(C(F)(F)F)n1 the results were E-sel TNF inh 57.7*.
O=S(=O)(c1ccc(-n2cnnn2)cc1)N(C1CCCCC1)C1CCCCC1 was read as VCAM1 TNFa inh -3.4, E-sel TNF inh -3.4, NFkB transloc pot -3.3, NFkB transloc inh 3.3, IL1B cytotox -0.9 and HUVEC tox TNFa -30.0.
CN1c2ccccc2C2(C)CCCC3=Cc4cccc([N+](=O)[O-])c4OC312 (stereo not drawn) was read as E-sel TNF inh 69.2*.
CN(C)c1ccc(C(=O)c2ccc(N(C)C)c3ccccc23)cc1 was read as VCAM1 TNFa inh 98.9*, E-sel TNF inh 15.1, NFkB transloc pot -28.0, NFkB transloc inh 28.0, IL1B cytotox 51.6 and HUVEC tox TNFa 83.6*.
For CCCn1c(SCC(=O)NCc2ccc(Cl)cc2)n[nH]c1=O the results were E-sel TNF inh 1.2.
For Cc1ccc(C)c2[nH]c(=O)c(CCNC(=O)c3ccc(Br)o3)cc12 the results were VCAM1 TNFa inh -22.4, E-sel TNF inh 15.4, NFkB transloc pot -42.8, NFkB transloc inh 42.8*, IL1B cytotox -11.2 and HUVEC tox TNFa -33.3.
For Cn1c(/C=N/c2nc3ccccc3[nH]2)nc2ccccc21 the results were VCAM1 TNFa inh 4.3, E-sel TNF inh 16.2, NFkB transloc pot 3.5, NFkB transloc inh -3.5, IL1B cytotox -36.7 and HUVEC tox TNFa -7.6.
O=C(NCC(c1cccnc1)N1CCN(c2ccccc2)CC1)c1ccc2c(c1)OCO2 (stereo not drawn) was read as VCAM1 TNFa inh 9.5, E-sel TNF inh 5.9, NFkB transloc pot 32.5, NFkB transloc inh -32.5, IL1B cytotox -2.2 and HUVEC tox TNFa -18.7.
For O=C(NCc1ccccc1)c1cccc(NS(=O)(=O)c2cccc3cccnc23)c1 the results were E-sel TNF inh -6.2.
COC(=O)c1cc(OC)c(OC)cc1NC(=S)N1CCN(C)CC1 was read as VCAM1 TNFa inh 5.9, E-sel TNF inh -45.8, NFkB transloc pot 1.0, NFkB transloc inh -1.0, IL1B cytotox 73.1* and HUVEC tox TNFa 2.5.
O=C(Nc1nnc(C2CC2)s1)c1cc(-c2ccccc2)nn1-c1ccccc1 was read as E-sel TNF inh 97.3*.
COc1ccc(-c2nc(C#N)c(NCCCN(C)C)o2)cc1OC was read as VCAM1 TNFa inh 96.6*, E-sel TNF inh 16.6, NFkB transloc pot -1.2, NFkB transloc inh 1.2, IL1B cytotox 9.4 and HUVEC tox TNFa -34.4.

Compound activity deposited in PubChem by Columbia University Molecular Screening Center.
